Counter-ions that a name gives are not always drawn.
System: Drosophila S2 cl14 SmoIP sensor cells
Experiment: normalized SmoIP GFP fluorescence (untreated unstimulated = 0%, untreated Hh-stimulated = 100%); higher = more Smo activation sensor fluorescence
Settings: compound concentration: 2 uM, 24 h
[1] = stimulation: Hh conditioned medium (+Hh)
[2] = stimulation: mock conditioned medium (-Hh)
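Also: flow cytometry read-out as median GFP intensity of gated cells, compounds added 30 min before Hh-conditioned or mock medium, mock-treated cells serving as unstimulated baseline.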

| SMILES | normalized SmoIP GFP fluorescence [1] | normalized SmoIP GFP fluorescence [2] |
| --- | --- | --- |
| CS(=O)(=O)CCNCc1ccc(-c2ccc3ncnc(Nc4ccc(OCc5cccc(F)c5)c(Cl)c4)c3c2)o1 [Lapatinib-Ditosylate] | 253% | 9% |
| COc1ccccc1OCCNCC(O)COc1cccc2[nH]c3ccccc3c12 (configuration not stated) [carvedilol] | 118% | -7.78% |
| Cc1cccc(-c2[nH]ncc2-c2ccc3ncccc3n2)n1 [repsox] | 109% | -0.378% |
| CC1(C)CC(=O)c2c(C(F)(F)F)nn(-c3ccc(C(N)=O)c(N[C@H]4CC[C@H](OC(=O)CN)CC4)c3)c2C1 | 233% | 83.8% |
| COc1c(C)c(C(=O)c2ccc(N)c(C(=O)O)c2)n2ccccc12 | 113% | -1.34% |
| CCc1c(C(=O)NCCc2ccc(N3CCCCC3)cc2)[nH]c2ccc(Cl)cc12 | 167% | -0.804% |
| O=C(C[S+]([O-])Cc1ccco1)NC/C=C\COc1cc(CN2CCCCC2)ccn1 (configuration not stated) [lafutidine] | 113% | -9.85% |
| CN(C)Cc1c(C(=O)NCCOc2ccc(C(=O)NO)cc2)oc2ccccc12 | 211% | 35.2% |
| CC(=O)NS(=O)(=O)c1ccc(N)cc1 [sulfacetamide-sodium] | 103% | -5.72% |
| CCOC(=O)[C@H](CCc1ccccc1)N[C@@H](C)C(=O)N1CCC[C@H]1C(=O)O [Enalapril-maleate(Vasotec)] | 97.8% | -15.1% |
| COC(=O)[C@]12CCC(C)(C)C[C@H]1[C@H]1C(=O)C=C3[C@@]4(C)C=C(C#N)C(=O)C(C)(C)[C@@H]4CC[C@@]3(C)[C@]1(C)CC2 [bardoxolone-methyl] | 102% | 0.986% |
| CC(C)(C)Cn1c(N)nc2ccc(-c3[nH]c(C(C)(C)C)nc3-c3ccc(F)cc3)nc21 | 101% | 1.35% |
| CN1CC(=O)N2[C@H](c3ccc4c(c3)OCO4)c3[nH]c4ccccc4c3C[C@@H]2C1=O [Tadalafil(Cialis)] | 94.8% | -0.265% |
| O=c1oc2cc(O)ccc2s1 [tioxolone] | 169% | -1.83% |
| CCCSc1nc(N[C@@H]2C[C@H]2c2ccc(F)c(F)c2)c2nnn([C@@H]3C[C@H](OCCO)[C@@H](O)[C@H]3O)c2n1 [ticagrelor] | 113% | -3.39% |
| O=C(NOCC1CC1)c1ccc(F)c(F)c1Nc1ccc(I)cc1Cl | 112% | 10.7% |
| Nc1nc(N)c2nc(-c3cccc(O)c3)cnc2n1 | 108% | -4.7% |
| C[C@@H]1COC(Nc2ccc3ncnc(Nc4ccc(OCc5nccs5)c(Cl)c4)c3c2)=N1 | 108% | -17.2% |
| CC/C(=C(\c1ccccc1)c1ccc(OCCN(C)C)cc1)c1ccccc1 [Tamoxifen-Citrate(Nolvadex)] | 112% | -6.61% |
| O=C(O)CC[C@H]1CC[C@@](c2cc(F)ccc2F)(S(=O)(=O)c2ccc(Cl)cc2)CC1 | 114% | 2.32% |
| CNCCc1ccccn1 [betahistine-dihydrochloride] | 98.3% | -3.05% |
| CCN(CC)C(=O)/C(C#N)=C/c1cc(O)c(O)c([N+](=O)[O-])c1 [entacapone] | 106% | -3.05% |
| Cc1c(C(=O)NN2CCCCC2)nn(-c2ccc(Cl)cc2Cl)c1-c1ccc(Cl)cc1 | 107% | 2.46% |

| SMILES | normalized SmoIP GFP fluorescence [1] | normalized SmoIP GFP fluorescence [2] |
| --- | --- | --- |
| Cn1cnc(N)c2ncnc1-2 [3-methyladenine] | 111% | -4.89% |
| Clc1ccc(Nc2nnc(Cc3ccncc3)c3ccccc23)cc1 [Vatalanib,Dihydrochloride-Salt] | 125% | -9.22% |
| C=CC(=O)Nc1ccc2ncnc(Nc3ccc(OCc4cccc(F)c4)c(Cl)c3)c2c1 | 99.1% | -15.8% |
| Cc1cc(C(C)(C)C)c(O)c(C)c1CC1=NCCN1 [Oxymetazoline-hydrochloride] | 95.8% | -3.5% |
| CN1CCN(c2ccc3nc(-c4c(N)c5c(F)cccc5[nH]c4=O)[nH]c3c2)CC1 | 63.2% | 69.1% |
| O=S(=O)(NCCNC/C=C/c1ccc(Br)cc1)c1cccc2cnccc12 [H-89-dihydrochloride] | 105% | 5.45% |
| O=C(Nc1cccc(Cl)c1)c1ccccn1 | 105% | -2.93% |
| CCCC(CCC)C(=O)O [Divalproex-sodium] | 134% | -10.4% |
| CCC(CC)CC1(C(=O)Nc2ccccc2SC(=O)C(C)C)CCCCC1 [dalcetrapib-jtt-705] | 137% | -10.6% |
| NCCc1c[nH]cn1 [histamine-2hcl] | 104% | 1.21% |
| Cc1cc(Nc2ncc(Cl)c(Nc3ccccc3S(=O)(=O)C(C)C)n2)c(OC(C)C)cc1C1CCNCC1 | 113% | 3.77% |
| CCOC(=O)c1ccc(N2NC(=O)C(=Cc3ccc([N+](=O)[O-])o3)C2=O)cc1 | 119% | 8.94% |
| NC(=O)c1ccc(N(C(N)=O)c2c(F)cccc2F)nc1-c1ccc(F)cc1F | 103% | -3.5% |
| CC(C)c1nc(CN(C)C(=O)N[C@H](C(=O)N[C@@H](Cc2ccccc2)C[C@H](O)[C@H](Cc2ccccc2)NC(=O)OCc2cncs2)C(C)C)cs1 [Ritonavir] | 109% | -4.47% |
| C[C@H](Oc1cc(-c2cnn(C3CCNCC3)c2)cnc1N)c1c(Cl)ccc(F)c1Cl [s-crizotinib] | 114% | 7.39% |
| O=C(O)CCCCC(CCSCc1ccccc1)SCc1ccccc1 (configuration not stated) | 112% | -1.63% |
| CCC(=O)NCC[C@@H]1CCc2ccc3c(c21)CCO3 [Ramelteon] | 95.6% | -0.588% |
| CS(=O)(=O)c1cccc(CNc2nc(Nc3ccc4c(c3)CCC(=O)N4)ncc2C(F)(F)F)c1 | 209% | 71.5% |
| CN(C)CC(c1ccc(O)cc1)C1(O)CCCCC1 (configuration not stated) [desvenlafaxine-succinate] | 103% | -5.38% |
| O=C(O)c1cccc(-c2noc(-c3ccccc3F)n2)c1 | 116% | -0.662% |
| CC(C)C[C@H](NC(=O)[C@H]1O[C@@H]1C(=O)O)C(=O)NCCCCN=C(N)N | 129% | -3.72% |
| CNC(CC(=O)O)C(=O)O (stereo not drawn) [nmda-n-methyl-d-aspartic-acid] | 101% | -3.16% |
| CN(C)CCC=C1c2ccccc2CCc2ccccc21 [amitriptyline-hydrochloride] | 104% | -3.27% |

— the supplement of paper PMC5662767
